Measurements from PubChem BioAssay.
Unmarked numbers belong to inactive results. No rule for the calls is given here.

These compounds were tested on Aerobactin synthetase IucA (Klebsiella pneumoniae hvKP1) (assay: Biochemical IucA enzyme inhibition primary screen of the Spectrum library (AID 1346200;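 also: 100% = wells without compound and 0% = wells lacking enzyme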)). Conditions: malachite green pyrophosphate, A620, at 8 µM, stronger effect = lower value.

Structure (SMILES)	activity remaining
Cc1cccc(Nc2ccccc2C(=O)O)c1C	111%
CCCCCCCCCCCC1=C(O)C(=O)C=C(O)C1=O	102%
CC(=O)OCC[N+](C)(C)C	118%
CC(C)CCCC(C)C1CCC2C3CC[C@H]4C[C@@H](O)CC[C@]4(C)C3CC[C@]12C (some centres undefined)	109%
CC1CC[C@@]2(OC1)O[C@H]1CC3C4CC[C@@H]5C[C@@H](O)CC[C@]5(C)C4CC[C@]3(C)[C@H]1[C@@H]2C (some centres undefined)	111%
C[C@@H]1[C@H]2[C@H](O[C@@H]3O[C@H](CO)[C@@H](O)[C@H](O)[C@H]3O)OC=C(C(=O)O)[C@H]2C[C@@H]1O	120%
Nc1ccc(S(=O)(=O)Nc2cnc3ccccc3n2)cc1	123%
C[N+]1(C)C2CC[C@H]1CC(OC(=O)C(O)c1ccccc1)C2 (some centres undefined)	95%
COC(=O)CC1C(C)(C)C(OC(C)=O)[C@@H]2[C@@H](OC(C)=O)[C@]34O[C@@]2(O)[C@]1(C)C3CC[C@]1(C)C4=CC(=O)O[C@H]1c1ccoc1 (some centres undefined)	124%
c1ccc(CC2=NCCN2)cc1	118%
CN(C)CCc1c[nH]c2ccc(Cn3cncn3)cc12	102%
CC(=O)OCC(=O)[C@@]1(O)CCC2C3CCC4=CC(=O)CC[C@]4(C)C3[C@@H](O)C[C@@]21C (some centres undefined)	85.9%
CC(=O)O[C@@](C)(CCC=C(C)C)C1CC=C(C)CC1 (some centres undefined)	91.6%
C=C1C2=CC(=O)O[C@@H](c3ccoc3)[C@]2(C)CCC1[C@@]1(C)C=CC(=O)C(C)(C)[C@@H]1CC(=O)OC (some centres undefined)	100%
